The values that follow come from the supplement of paper PMC12669797.

Counter-ions that a name gives are not always drawn.

The experiment concerns TOV-21G. The experiment is described as follows: cell viability relative to DMSO control (MTS) (fraction of DMSO control); higher = more viable cells / less growth inhibition. The note with it: 10 µM; 48 h. The gist of the method: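 TOV-21G and ES2 clear cell carcinoma cells were plated in 96-well plates at 5000 cells per well, grown for 24 h, and then exposed to a 367-compound […] library at a final concentration of 10 µM, with vehicle alone in control wells. An MTS assay (CellTiter 96 AQueous One Solution) was read 48 h later according to the manufacturer's protocol. Viability is reported as a fraction of the vehicle control.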
For the molecule `O=C(Nc1cccc(NC(=O)c2cccc(O)c2O)c1)c1cccc(O)c1O`, the cell viability came to 0.302.
`CN(C)S(=O)(=O)c1ccc2c(c1)/C(=C/c1cc3c([nH]1)CCCC3)C(=O)N2` returned a cell viability of 0.891.
`C[C@@H]1C[C@H]2O[C@@H]2/C=C\C=C\C(=O)Cc2c(Cl)c(O)cc(O)c2C(=O)O1` [radicicol] registered a cell viability of 0.342.
In turn, `CC[n+]1c(/C=C/N(C)c2ccccc2)n(-c2ccccc2)c2ccc(-c3nc4ccccc4s3)cc21` [Akt Inhibitor IV] displayed a cell viability of 0.218.
As for `NNCCc1ccccc1` [Phenelzine], the figure is 1.25.
As for `CC[C@]1(O)C[C@@H]2CN(CCc3c([nH]c4ccccc34)[C@@](C(=O)OC)(c3cc4c(cc3OC)N(C)[C@H]3[C@@](O)(C(=O)OC)[C@H](OC(C)=O)[C@]5(CC)C=CCN6CC[C@]43[C@@H]65)C2)C1` [Vinblastine sulfate], the figure is 0.427.
